This passage reports Potency, viability and viability (% of DMSO control) results from PubChem BioAssay (NCATS).

A word on the viability: it is a read-out of living cells in per cent, often relative to untreated cells.

A short description of assay [1]: Quantitative High-Throughput drug screen in 47 multiple myeloma cell lines against the NCATS MIPE library collection: L363_DSMZ cell viability assay (AID 1918984). Further: nearly all actives have a fitted effect of over 40% in size. An outline of the steps: (§1)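 MIPE 4.0 approved/investigational drugs; 500 cells/well; 48 h 37 °C humidified 5% CO2; CTG luminescence readout; DMSO = 100%, media = 0% viability.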
The nature of assay [2]: Quantitative High-Throughput drug screen in 47 multiple myeloma cell lines against the NCATS MIPE library collection: OCIMY7_PLB cell viability assay (AID 1918987). Further: nearly all actives have a fitted effect of over 65% in size. An outline of the steps:
as §1

Assay [3] in a line: Quantitative High-Throughput drug screen in 47 multiple myeloma cell lines against the NCATS MIPE library collection: OCIMY5_PLB cell viability assay (AID 1918988). Further: nearly all actives have a fitted effect of over 65% in size. An outline of the steps:
as §1

Assay [4] is described as follows: Quantitative High-Throughput drug screen in 47 multiple myeloma cell lines against the NCATS MIPE library collection: U266_ATCC cell viability assay (AID 1919864). Further: nearly all actives have a fitted effect of over 35% in size.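 On viability (% of DMSO control): 0% = media-only wells without cells and 100% = DMSO-only wells.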 An outline of the steps:
as §1

A short description of assay [5]: Quantitative High-Throughput drug screen in 47 multiple myeloma cell lines against the NCATS MIPE library collection: PCM6_Riken cell viability assay (AID 1919870). Further: nearly all actives have a fitted effect of over 30% in size. An outline of the steps: as §1
Assay [6] is described as follows: Quantitative High-Throughput drug screen in 47 multiple myeloma cell lines against the NCATS MIPE library collection: KMS34_JCRB cell viability assay (AID 1918985). Further: nearly all actives have a fitted effect of over 40% in size. An outline of the steps:
as §1

A short description of assay [7]: Quantitative High-Throughput drug screen in 47 multiple myeloma cell lines against the NCATS MIPE library collection: SKMM1_PLB cell viability assay (AID 1919863). Further: nearly all actives have a fitted effect of over 35% in size. To be noted: SKMM1 myeloma viability, CellTiter-Glo ATP, 48 h; viability: active compounds read low. An outline of the steps:
as §1
A general note: ATP-based viability assays read luminescence as a measure of living cells.

Assay [8] can be described thus: Quantitative High-Throughput drug screen in 47 multiple myeloma cell lines against the NCATS MIPE library collection: XG6_PLB cell viability assay (AID 1919865). Further: nearly all actives have a fitted effect of over 40% in size. An outline of the steps: as §1
The nature of assay [9]: Quantitative High-Throughput drug screen in 47 multiple myeloma cell lines against the NCATS MIPE library collection: OPM1_PLB cell viability assay (AID 1918989). Further: nearly all actives have a fitted effect of over 40% in size. An outline of the steps: as §1
Assay [10] can be described thus: Quantitative High-Throughput drug screen in 47 multiple myeloma cell lines against the NCATS MIPE library collection: UTMC2_PLB cell viability assay (AID 1919868). Further: nearly all actives have a fitted effect of over 55% in size.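 On viability (% of DMSO control): 100% = DMSO-only wells and 0% = media-only wells without cells.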 To be noted: CellTiter-Glo ATP luminescence, 48 h; viability (% of DMSO control): at 45.8 µM (top of the series). An outline of the steps: as §1

Structures are written as SMILES. Results filed as inconclusive are left out. A number with no mark means an inactive call. Calls of active or inactive are those of the source. The call rests on the fitted dose curve; in most records, active means well fitted cell-killing curve with a large enough effect; inconclusive means small, poorly fitted or top-dose-only effect, or effect the other way; inactive means no such curve, though single readings can be large or run the other way.
Potency means the concentration at half of the fitted maximal effect.

On to `CCCC(C)(COC(N)=O)COC(=O)NC(C)C` (stereo not given), for which the Potency result in assay [1], in assay [2], in assay [3], in assay [4] and in assay [5] was “inactive” in each case.
Take `Cc1cccc(C)c1NC(=O)CN1CCCC1=O`: the Potency entry in assay [1], in [6], in [2], in [3], in [8] and in assay [5] was “inactive” in each case. In [7], the viability is 118%.
Consider `CC(C)CC(N(C)C)C1(c2ccc(Cl)cc2)CCC1` (stereo not given), for which the Potency result in assay [1], in assay [6], in [9] and in assay [8] was “inactive” throughout. Besides, the Potency in assay [4] was 4.18 µM (active).
Take `O=C(O)C(=O)c1cn(Cc2ccccc2)c2ccc(-c3ccc(OC(F)(F)F)cc3)cc12`: the Potency result in [6] and in assay [9] was “inactive” throughout. Further, the figures for the Potency in [7], in [4] and in assay [5] were 3.72 µM (active), 23.5 µM (active) and 16.6 µM (active), respectively.
In the case of `COC[C@@H](NC(C)=O)C(=O)NCc1ccccc1`, the Potency result in assay [1], in [6], in assay [3], in assay [9], in assay [8] and in [5] was “inactive” each time. Also, in assay [7], the viability was 103%.
Regarding `CN1CCN(C(=O)O[C@H]2c3nccnc3C(=O)N2c2ccc(Cl)cn2)CC1`, the Potency result in assay [6], in assay [2], in assay [9], in [8] and in assay [5] was “inactive” throughout. In addition, in assay [10], the viability (% of DMSO control) is 181% (active).
With `O=C1CC[C@@]2(O)[C@H]3Cc4ccc(O)c5c4[C@@]2(CCN3CC2CC2)[C@H]1O5`, the Potency entry in assay [6], in assay [4], in assay [8], in assay [10] and in assay [5] was “inactive” throughout. The Potency in assay [9] is 7.43 µM (active). Further, the viability in assay [7] was 110%.
For `COc1ccc(C(CN(C)C)C2(O)CCCCC2)cc1` (stereo not given), the Potency entry in [1], in [6], in [9] and in [10] was “inactive” in each case.
Consider `CN(C)[C@@H]1C(=O)C(C(N)=O)=C(O)[C@@]2(O)C(=O)C3=C(O)c4c(O)cccc4[C@@](C)(O)[C@H]3C[C@@H]12`, for which the Potency result in [1], in [4], in assay [8] and in assay [5] was “inactive” each time.
Regarding `COc1ccc(C(=O)c2c(C)n(CCN3CCOCC3)c3ccccc23)cc1`, the Potency result in assay [9], in assay [4], in assay [8], in [10] and in assay [5] was “inactive” throughout.
For the compound `C[C@@H]1[C@@H](C(=O)C[C@H]2O[C@@H]3O[C@]4(C)CC[C@@H]5[C@H](C)CC[C@@H]([C@H]2C)[C@@]35OO4)O[C@@H]2O[C@]3(C)CC[C@H]4[C@H](C)CC[C@@H]1[C@@]24OO3`, the Potency in assay [1] is 0.059 µM (active); in assay [6], 0.235 µM (active); in assay [2], 0.0743 µM (active); in assay [3] it was 0.332 µM (active); in assay [9] it was 0.418 µM (active); in [7], 0.743 µM (active). Moreover, in [10], the Potency was 0.166 µM (active).
Turning to `CNCC(O)c1ccc(O)cc1` (stereo not given), the Potency entry in [6], in [2], in assay [9] and in [4] was “inactive” throughout.
Take `CC1=C2C[C@@H]3[C@@H](CC=C4C[C@@H](O)CC[C@@]43C)[C@@H]2CC[C@]12O[C@H]1C[C@H](C)CN[C@H]1[C@H]2C`: the Potency result in [6], in assay [8] and in [5] was “inactive” each time. Further, the Potency in assay [3] was 11.8 µM (active); in [9], 0.0469 µM (active); in assay [4], 20.9 µM (active).
`Cc1cc(SCc2sc(-c3ccc(C(F)(F)F)c(F)c3)nc2C)ccc1OCC(=O)O`: the Potency in assay [2] is 20.9 µM (active); in assay [3], 13.2 µM (active); in assay [9], 20.9 µM (active); in assay [4] it was 18.7 µM (active); in assay [5] it was 20.9 µM (active).
In the case of `COc1ccc2c(c1OC)CN1CCc3cc4c(cc3C1C2)OCO4` (stereo not given), the Potency is 5.9 µM (active) in assay [1], 20.9 µM (active) in assay [8], 2.09 µM (active) in [10] and 16.6 µM (active) in [5]. Further, the Potency entry in assay [6], in assay [2] and in assay [9] was “inactive” each time. Besides, the viability in assay [7] was 104%.
Take `O=c1[nH]c2ccccc2n1CCCN1CCC(n2c(=O)[nH]c3cc(Cl)ccc32)CC1`: the Potency result in [9] and in assay [4] was “inactive” throughout. The viability in [7] is 125%. In addition, the Potency in [8] is 20.9 µM (active); in assay [5], 2.96 µM (active).
Turning to `C#CCN(C)[C@H](C)Cc1ccccc1`, the Potency result in assay [1], in assay [6], in [9] and in [4] was “inactive” each time. The Potency in assay [7] is 16.6 µM (active).
As to `Cn1c(CCCC(=O)O)nc2cc(N(CCCl)CCCl)ccc21`, the Potency entry in assay [1] and in [9] was “inactive” each time. Further, the Potency in assay [2] is 6.62 µM (active); in assay [3], 8.33 µM (active); in [8], 14.8 µM (active).
Take `O=P1(NCCCl)OCCCN1CCCl` (stereo not given): the Potency in [2] is 8.33 µM (active); in assay [3], 18.7 µM (active); in [9], 16.6 µM (active); in assay [8], 16.6 µM (active). Besides, in [5], the Potency entry is “inactive”.
